Screening results deposited in PubChem by National Center for Advancing Translational Sciences (NCATS).
BAZ2B block – blocks human BAZ2B; Q9UIF8; AID 504333; Potency, µM (series often up to 114 µM), usual class: inhibitors; 360,000 compounds, 4.4% hits; AlphaScreen BAZ2B-H3K14Ac peptide displacement; also: nearly all actives have a fitted effect of over 60% in size
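BAZ2B (50 nM) with biotin-H3(5-23)K14Ac peptide (50 nM) in PBS pH 7.4, 0.01% Tween-20, preformed 30 min, then compound 30 min at room temperature; top concentration 110uM. AlphaScreen streptavidin donor/nickel chelate acceptor beads (10 ug/mL final), 20 min dark, signal read.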
HP1b binding inh – HP1-beta chromodomain-methylated histone interaction inhibition. P83916. AlphaScreen HP1-beta / biotin-H3K9me3 peptide binding. Potency, µM (top dose mostly 114 µM), usual class: inhibitors. 390,000 compounds, 0.56% hits; also: nearly all actives have a fitted effect of over 70% in size
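Compound inhibition of the preformed complex between 50 nM HP1-beta and 50 nM biotinylated H3K9me3 peptide was read by AlphaScreen. Buffer was PBS pH 7.4 with 0.01% Tween-20. Incubations ran 30 min at room temperature, with 10 ug/mL donor/acceptor beads.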
JMJD2A Tudor inh – JMJD2A Tudor domain (human) inhibition; O75164; AlphaScreen JMJD2A-Tudor / H3K4me3 peptide binding; Potency, µM (titrated, usually from 114 µM), most hits filed as inhibitors; 390,000 compounds, 4.4% hits; AID 504339; also: nearly all actives have a fitted effect of over 50% in size
G9a inh – blocks human histone lysine methyltransferase G9a; Q96KQ7; G9a H3K9 monomethylation, AlphaScreen, 2 h; Potency, µM (top dose mostly 102 µM), hits mostly inhibitors; 350,000 compounds, 8.8% hits; also: nearly all actives have a fitted effect of over 75% in size
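Chemiluminescent proximity detection of H3K9 monomethylation, read after 10 min bead incubation in the dark. Reaction: 20 nM G9a, 500 nM biotin-H3K9 peptide, 20 uM SAM cofactor, 2 h, room temperature, following 15 min enzyme-compound preincubation.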
L3MBTL1 block – blocks human L3MBTL1; Q9Y468; AlphaScreen L3MBTL1–H3K9me1 peptide binding; Potency, µM (top dose mostly 57.1 µM), hits mostly inhibitors; 230,000 compounds, 0.66% hits; AID 485360; also: nearly all actives have a fitted effect of over 60% in size
Target sequence (Q9Y468 whole entry, looked up): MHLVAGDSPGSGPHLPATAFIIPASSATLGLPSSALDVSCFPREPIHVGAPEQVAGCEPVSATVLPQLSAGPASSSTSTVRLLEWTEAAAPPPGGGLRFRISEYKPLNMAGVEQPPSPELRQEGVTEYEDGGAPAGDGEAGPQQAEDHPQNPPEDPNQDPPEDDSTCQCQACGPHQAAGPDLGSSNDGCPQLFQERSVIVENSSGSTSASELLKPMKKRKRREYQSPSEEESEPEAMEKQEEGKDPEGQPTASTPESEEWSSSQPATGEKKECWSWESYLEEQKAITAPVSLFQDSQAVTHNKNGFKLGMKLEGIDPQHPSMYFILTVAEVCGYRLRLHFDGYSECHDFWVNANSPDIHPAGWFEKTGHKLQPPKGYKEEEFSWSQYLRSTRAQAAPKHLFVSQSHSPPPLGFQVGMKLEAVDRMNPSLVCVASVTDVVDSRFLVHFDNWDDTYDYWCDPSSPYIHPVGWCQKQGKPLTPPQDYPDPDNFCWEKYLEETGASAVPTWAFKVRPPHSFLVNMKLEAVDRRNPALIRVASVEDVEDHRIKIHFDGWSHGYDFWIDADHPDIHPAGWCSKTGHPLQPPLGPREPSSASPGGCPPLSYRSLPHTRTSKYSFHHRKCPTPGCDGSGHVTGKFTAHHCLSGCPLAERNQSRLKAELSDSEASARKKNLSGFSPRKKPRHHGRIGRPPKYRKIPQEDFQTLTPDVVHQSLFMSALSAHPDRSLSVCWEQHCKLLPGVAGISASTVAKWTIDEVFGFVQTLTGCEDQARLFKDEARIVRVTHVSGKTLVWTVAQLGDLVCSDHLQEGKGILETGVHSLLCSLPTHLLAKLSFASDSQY
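Read-out is AlphaScreen signal from streptavidin donor and nickel chelate acceptor beads (10 ug/mL final each) bridging L3MBTL1 (50 nM) and biotinylated K9-monomethylated H3(1-15) peptide (75 nM), after 30 min compound exposure at room temperature.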
Hits are given with their value; n = inactive; u = inconclusive; x = no result shown; ! = repeats disagree; [ ] = another dose, or the depositor's remark. Compounds with a hit are over-represented: about 11% of the library has one in this group of screens. Calls follow the shape of the dose curve; as a rule, active = well fitted inhibition curve with a large enough effect; inconclusive = small, poorly fitted or top-dose-only effect; inactive = no such curve, though single readings can be large or run the other way.

SMILES | BAZ2B block | HP1b binding inh | JMJD2A Tudor inh | G9a inh | L3MBTL1 block
CC(=O)NC(c1ccc([N+](=O)[O-])cc1)c1c(O)ccc2ccccc12 (stereo not drawn) | n | n | u | 44.7µM | n
O=[N+]([O-])c1cccc(S(=O)(=O)N2CCN(S(=O)(=O)c3ccc4c(c3)OCCO4)CC2)c1 | x | x | n | x | x
Nc1n[nH]c(N)c1N=Nc1ccccc1F | u | n | u | n | x
CC(=O)Oc1ccc(C(=O)[C@H]2[C@H]3C(=O)N(c4ccc(C)cc4)C(=O)[C@H]3[C@@H]3C=CC=NN32)cc1 | n | n | u | 3.5µM | n
O=C(c1ccncc1)N1CCC2(CCCN(c3ccc(-c4ccccc4)cc3)C2)CC1 | x | x | x | n[12.7 µM] | x
COc1ccc(Nc2nnc(-c3ccc(C)c(S(=O)(=O)NCc4nc5ccccc5[nH]4)c3)c3ccccc23)cc1 | n | n | n | n | x
CCOC(=O)c1c2c3c(cccc3[nH]c1=O)C(=O)c1ccccc1-2 | n | n | n | 56µM | n
Cc1cccc(N2C(=O)C(Cl)=C(Nc3c(C)n(C)n(-c4ccccc4)c3=O)C2=O)c1C | 50µM | n | n | 8.9µM | x
COc1cc(/C=N/Nc2nc3ccccc3[nH]2)cc(OC)c1O | u | u | n | 28µM | n
COc1ccc(CN2CCNC(=O)C2CC(=O)NC2CCOCC2)cc1C (stereo not drawn) | n | n | n | 40µM | x
CCOC(=O)N1CCN(CC(O)COc2ccc(C)c(C)c2)CC1 (stereo not drawn) | n | n | n | n[2.33 µM] | x
Cc1ccc(Cl)cc1NC(=S)N/N=C/c1cccc2ccccc12 | n | n | n | n | n
CCCCC(Sc1nc2cc3c(cc2c(=O)n1CCCC(=O)NCc1ccc(OC)cc1)OCO3)C(=O)OCC (stereo not drawn) | n | n | n | n | x
O=C(CNc1ccc(Br)cc1)c1ccc(Br)s1 | u | n | n | 39.8µM | x
O=C(CC1Nc2ccccc2NC1=O)Nc1ccc2c(c1)OCO2 (stereo not drawn) | n | n | n | 13µM | u
COc1ccc(-n2cc3c(c2-c2cccc(Br)c2)c(=O)n(C)c(=O)n3C)cc1OC | n | n | n | n | x
Cc1cc(C)c(OCC(=O)N(Cc2ccc(N(C)C)cc2)CC2CCCO2)c(C)c1 (stereo not drawn) | 28.2µM | u | 39.8µM | 12.6µM | x
O=C(C1=C(O)C(=O)N(Cc2ccccc2)C1c1ccncc1)c1ccco1 (stereo not drawn) | n | n | u | 40µM | n
CN(C)c1ccc(S(=O)(=O)NCC(=O)OCC(=O)Nc2cc(Cl)cc(Cl)c2)cc1[N+](=O)[O-] | u | n | u | n | n
CCN(c1ccccc1)S(=O)(=O)c1ccc(OC)c(NC(=O)c2cc(Cl)ccn2)c1 | n | n | n | 56µM | n
COc1ccc(OC)c(-c2csc(-c3c(N)c(C(=O)c4ccc(Cl)cc4)n4ccccc34)n2)c1 | n | n | n | n | x
O=C(CCn1c(=O)oc2ccccc21)Nc1ccccc1 | n | n | n | 35.5µM | n
Cc1ccc(-c2cc(C(=O)O)c3cc(Br)ccc3n2)s1 | u | n | n | 39.8µM! | x
COc1cc2sc3ccc(C#CC4(O)CCCCC4)cc3c(=O)c2cc1OC | x | n | n | x | x
Cc1cc(NS(=O)(=O)c2ccc(Nc3nc(-c4ccc(C)c(C)c4)cs3)cc2)no1 | u | n | 56µM | u | n
SMILES | BAZ2B block | HP1b binding inh | JMJD2A Tudor inh | G9a inh | L3MBTL1 block
Cc1nn(-c2ccccc2)c(C)c1/C=N/n1c(-c2ccc(C(C)(C)C)cc2)n[nH]c1=S | u | u | u | n[0.501 µM] | n
CC(=O)NC(c1ccccc1)c1c(O)ccc2ccccc12 (stereo not drawn) | 31.6µM | n | n | 17.8µM | n
NC(=O)Cn1cnc2nc3n(c2c1=O)CCC3 | n | n | n | u | n
COc1ccccc1-n1nnnc1SCC(=O)NCC1CCCO1 (stereo not drawn) | n | n | n | 56.2µM | n
COc1ccc(CCNC(=O)c2nc(SCc3ccc(F)cc3)ncc2Cl)cc1OC | n | n | n | n | x
CC(C)C[C@H](NC(=O)c1[nH]cnc1C(=O)N[C@@H](Cc1ccccc1)C(=O)OCc1ccccc1)C(=O)OCc1ccccc1 | n | n | u | x | n
Cc1ccc(S(=O)(=O)N/N=C\c2ccc(Cl)c([N+](=O)[O-])c2)cc1 | u | n | u | 7.9µM | n
CC(=O)c1ccc2c3c(cccc13)C(=O)N(c1c(C)nn(C)c1C)C2=O | n | n | n | 10µM | n
Cc1ccc(OCC(=O)N(Cc2ccc(N(C)C)cc2)CC2CCCO2)cc1C (stereo not drawn) | 31.6µM | u | 50.1µM | 14.1µM | x
CC(=O)c1c(C)n([O-])c2cc(F)c(F)cc2[n+]1=O | n | n | n | n | n
Cc1nc2sc(C(c3ccco3)N3CCN(c4ccccc4)CC3)c(O)n2n1 (stereo not drawn) | n | n | n | 44.7µM | n
O=C(CCCCCn1c(=O)c2sccc2n(CC(=O)Nc2ccccc2F)c1=O)NCc1ccc2c(c1)OCO2 | n | n | n | n | x
COc1ccc(/C=C2/CCC(CN3CCOCC3)C2=O)cc1 (stereo not drawn) | x | u | 79µM | x | x
COc1ccc(CCNC(=O)C(C)n2nc(C)c3sc4ccccc4c3c2=O)c(OC)c1 (stereo not drawn) | n | n | u | u | x
CC12CCC(C(=O)N/N=C/c3ccc(O)cc3)(OC1=O)C2(C)C (stereo not drawn) | n | n | n[11.4 µM] | n | n
Cc1nnc(C)n1/N=C/c1ccccc1 | n | n | n | n | n
CCN(C(=O)c1sc2nc3n(c(=O)c2c1C)CCCC3)c1ccccc1F | n | n | n | 13µM | x
CCn1c(-c2cc(-c3ccc(C)cc3)nc3ccccc23)n[nH]c1=S | u | n | n | 8.91µM | n
CC(C)N1C(=O)CC2(CC[N+](C)(CCOC(=O)C(c3ccccc3)c3ccccc3)CC2)C1=O (stereo not drawn) | 44.7µM | n | n | u | n
O=C(Oc1ccccc1C(=S)N1CCOCC1)c1ccc([N+](=O)[O-])cc1[N+](=O)[O-] | u | u | u | 50.1µM | x
CCc1ccccc1Nc1nn2c(=O)c3ccc(C(=O)NC(C)c4ccccc4)cc3nc2s1 (stereo not drawn) | n | n | n | n | x
Cn1c(NN)nc2c1c(=O)n(Cc1ccccc1)c(=O)n2C | u | n | n | 28µM | x
NNC(=O)c1cc2ccccc2cc1O | n | n | n | n | n
CC1CCN(CC(=O)Nc2ccccc2-c2ccccc2)CC1 | n | n | n | n | n
Cc1c(CCC(=O)NCCCn2ccnc2)c(=O)oc2c(C)c3occ(C(C)(C)C)c3cc12 | 25.1µM | n | u | x | x
O=C(NN=C1CCC(=NNC(=O)c2ccccn2)CC1)c1ccccn1 | 7.9µM | n | 22µM | x | n
COc1cc(OC)c(OC)cc1CNc1cc(C)ccc1OC | x | u | 40µM | 7.9µM | u
COc1ccc(CN(C)C(=O)CCN=C2NS(=O)(=O)c3ccccc32)c(OC)c1 | n | n | n | n[12.7 µM] | n
Cc1ccc(CNC(=O)Cn2c(=O)c3sccc3n(Cc3ccc([N+](=O)[O-])cc3)c2=O)cc1 | n | n | n | n | n
Cc1cccnc1NC(=S)NC(=O)c1cccs1 | n | n | 22µM | u | n
